Legend:
[1] = target: T1, Serine/threonine-protein kinase TBK1 (Homo sapiens) (UniProt Q9UHD2); details: at 1 µM;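 further: values are mean inhibition of TBK1, screened as part of the GSK published kinase inhibitor set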
T1 sequence (whole entry): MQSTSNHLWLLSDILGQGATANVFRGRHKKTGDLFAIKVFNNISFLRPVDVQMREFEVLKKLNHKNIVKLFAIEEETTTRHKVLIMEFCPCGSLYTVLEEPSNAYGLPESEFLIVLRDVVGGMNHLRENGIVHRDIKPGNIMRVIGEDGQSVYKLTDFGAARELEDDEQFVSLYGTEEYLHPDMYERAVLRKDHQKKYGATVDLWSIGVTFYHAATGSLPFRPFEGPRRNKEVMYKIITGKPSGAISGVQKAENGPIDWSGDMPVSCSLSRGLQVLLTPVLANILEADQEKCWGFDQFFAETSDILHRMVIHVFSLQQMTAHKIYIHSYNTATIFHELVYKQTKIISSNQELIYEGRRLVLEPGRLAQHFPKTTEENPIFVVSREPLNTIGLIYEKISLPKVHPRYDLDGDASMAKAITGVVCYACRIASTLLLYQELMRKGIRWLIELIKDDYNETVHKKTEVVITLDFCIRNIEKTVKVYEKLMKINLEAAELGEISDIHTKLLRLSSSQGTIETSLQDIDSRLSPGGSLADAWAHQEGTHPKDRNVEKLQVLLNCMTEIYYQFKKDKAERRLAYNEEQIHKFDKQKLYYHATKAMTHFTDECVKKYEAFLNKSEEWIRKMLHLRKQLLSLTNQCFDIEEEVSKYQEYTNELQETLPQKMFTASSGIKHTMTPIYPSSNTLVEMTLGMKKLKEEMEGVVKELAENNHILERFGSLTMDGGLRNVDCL

[2] = target: T2, Testis-specific serine/threonine-protein kinase 1 (Homo sapiens) (UniProt Q9BXA7); details: at 0.1 µM
T2 sequence (whole entry): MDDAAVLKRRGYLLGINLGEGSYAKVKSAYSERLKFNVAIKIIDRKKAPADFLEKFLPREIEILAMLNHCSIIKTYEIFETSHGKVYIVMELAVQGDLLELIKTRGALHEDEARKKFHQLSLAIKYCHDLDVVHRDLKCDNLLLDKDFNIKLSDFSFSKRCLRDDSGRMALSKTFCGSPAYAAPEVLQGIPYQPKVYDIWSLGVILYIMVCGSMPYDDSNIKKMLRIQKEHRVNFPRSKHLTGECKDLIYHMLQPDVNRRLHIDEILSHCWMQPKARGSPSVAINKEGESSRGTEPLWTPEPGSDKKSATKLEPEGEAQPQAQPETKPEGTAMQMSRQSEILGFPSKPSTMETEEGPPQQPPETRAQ

[3] = target: T2, Testis-specific serine/threonine-protein kinase 1 (Homo sapiens); details: at 1 µM
[4] = target: T3, Testis-specific serine/threonine-protein kinase 2 (Homo sapiens) (UniProt Q96PF2); details: at 0.1 µM
T3 sequence (whole entry): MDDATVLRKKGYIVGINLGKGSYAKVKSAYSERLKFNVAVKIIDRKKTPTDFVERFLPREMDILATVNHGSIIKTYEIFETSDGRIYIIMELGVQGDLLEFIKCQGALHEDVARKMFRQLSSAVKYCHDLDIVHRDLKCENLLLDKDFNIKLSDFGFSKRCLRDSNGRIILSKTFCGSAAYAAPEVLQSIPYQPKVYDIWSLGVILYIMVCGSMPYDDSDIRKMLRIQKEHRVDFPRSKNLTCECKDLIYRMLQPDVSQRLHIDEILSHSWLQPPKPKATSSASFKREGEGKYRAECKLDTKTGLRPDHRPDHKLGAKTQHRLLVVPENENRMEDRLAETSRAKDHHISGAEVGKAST

[5] = target: T3, Testis-specific serine/threonine-protein kinase 2 (Homo sapiens); details: at 1 µM
[6] = target: Casein kinase I isoform alpha (Homo sapiens) (UniProt P48729); details: at 0.1 µM
Chain of Casein kinase I isoform alpha (Homo sapiens) (P48729 2-337 limits assumed): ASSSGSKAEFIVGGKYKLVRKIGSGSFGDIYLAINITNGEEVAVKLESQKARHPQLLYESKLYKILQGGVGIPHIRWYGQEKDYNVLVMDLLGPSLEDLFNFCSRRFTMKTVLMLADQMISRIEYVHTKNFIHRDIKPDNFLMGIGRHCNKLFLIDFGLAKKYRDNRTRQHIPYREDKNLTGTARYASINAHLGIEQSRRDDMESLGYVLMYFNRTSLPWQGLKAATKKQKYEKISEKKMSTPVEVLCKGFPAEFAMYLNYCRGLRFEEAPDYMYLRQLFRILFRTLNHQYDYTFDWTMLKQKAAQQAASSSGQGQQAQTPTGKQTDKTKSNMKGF

[7] = target: Casein kinase I isoform alpha (Homo sapiens) (UniProt P48729); details: at 1 µM
[8] = target: Casein kinase I isoform gamma-1 (Homo sapiens) (UniProt Q9HCP0); details: at 0.1 µM
Chain of Casein kinase I isoform gamma-1 (Homo sapiens) (Q9HCP0 whole entry, looked up, canonical isoform): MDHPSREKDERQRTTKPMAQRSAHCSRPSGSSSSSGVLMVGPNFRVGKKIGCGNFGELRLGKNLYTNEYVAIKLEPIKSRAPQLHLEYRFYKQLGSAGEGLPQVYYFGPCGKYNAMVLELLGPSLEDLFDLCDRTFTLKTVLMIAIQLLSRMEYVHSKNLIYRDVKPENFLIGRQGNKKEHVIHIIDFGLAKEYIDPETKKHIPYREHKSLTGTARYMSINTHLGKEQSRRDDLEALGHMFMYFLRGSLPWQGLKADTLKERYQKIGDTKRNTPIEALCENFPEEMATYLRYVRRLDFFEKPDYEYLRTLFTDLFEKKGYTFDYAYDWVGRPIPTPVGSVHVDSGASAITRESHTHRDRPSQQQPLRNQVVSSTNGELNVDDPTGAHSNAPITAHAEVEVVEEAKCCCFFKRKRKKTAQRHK

[9] = target: Casein kinase I isoform gamma-1 (Homo sapiens) (UniProt Q9HCP0); details: at 1 µM
[10] = target: Casein kinase I isoform gamma-2 (Homo sapiens) (UniProt P78368); details: at 0.1 µM
Chain of Casein kinase I isoform gamma-2 (Homo sapiens) (P78368 whole entry, looked up, canonical isoform): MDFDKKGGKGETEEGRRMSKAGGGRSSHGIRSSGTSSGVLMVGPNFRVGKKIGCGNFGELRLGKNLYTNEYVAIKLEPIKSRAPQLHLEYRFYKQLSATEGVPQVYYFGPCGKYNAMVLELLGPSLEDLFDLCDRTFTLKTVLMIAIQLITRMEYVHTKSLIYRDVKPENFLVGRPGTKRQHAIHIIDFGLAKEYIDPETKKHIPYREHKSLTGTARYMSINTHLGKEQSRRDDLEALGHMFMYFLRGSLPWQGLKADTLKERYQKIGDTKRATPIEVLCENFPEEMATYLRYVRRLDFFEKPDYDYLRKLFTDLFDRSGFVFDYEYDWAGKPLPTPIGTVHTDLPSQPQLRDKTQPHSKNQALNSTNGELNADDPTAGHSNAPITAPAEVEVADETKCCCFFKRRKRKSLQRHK

[11] = target: Casein kinase I isoform gamma-2 (Homo sapiens) (UniProt P78368); details: at 1 µM
[12] = target: Casein kinase I isoform gamma-3 (Homo sapiens) (UniProt Q9Y6M4); details: at 0.1 µM
Chain of Casein kinase I isoform gamma-3 (Homo sapiens) (Q9Y6M4 whole entry, looked up, canonical isoform): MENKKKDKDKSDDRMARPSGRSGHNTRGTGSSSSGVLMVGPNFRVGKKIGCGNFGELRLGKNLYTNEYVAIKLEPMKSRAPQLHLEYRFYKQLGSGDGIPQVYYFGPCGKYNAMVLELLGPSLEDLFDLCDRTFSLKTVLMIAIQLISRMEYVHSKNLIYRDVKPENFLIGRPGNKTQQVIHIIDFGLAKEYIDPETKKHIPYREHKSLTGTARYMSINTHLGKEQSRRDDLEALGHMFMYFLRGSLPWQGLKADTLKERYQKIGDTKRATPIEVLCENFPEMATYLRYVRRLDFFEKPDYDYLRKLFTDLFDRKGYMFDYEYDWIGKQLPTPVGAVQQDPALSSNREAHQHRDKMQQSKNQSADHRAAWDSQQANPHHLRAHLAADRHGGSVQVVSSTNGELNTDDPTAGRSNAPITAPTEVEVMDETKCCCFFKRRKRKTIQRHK

[13] = target: Casein kinase I isoform gamma-3 (Homo sapiens) (UniProt Q9Y6M4); details: at 1 µM
[14] = target: Cyclin-dependent kinase 1 (Homo sapiens) (UniProt P06493); details: at 0.1 µM
Chain of Cyclin-dependent kinase 1 (Homo sapiens) (P06493 whole entry, looked up): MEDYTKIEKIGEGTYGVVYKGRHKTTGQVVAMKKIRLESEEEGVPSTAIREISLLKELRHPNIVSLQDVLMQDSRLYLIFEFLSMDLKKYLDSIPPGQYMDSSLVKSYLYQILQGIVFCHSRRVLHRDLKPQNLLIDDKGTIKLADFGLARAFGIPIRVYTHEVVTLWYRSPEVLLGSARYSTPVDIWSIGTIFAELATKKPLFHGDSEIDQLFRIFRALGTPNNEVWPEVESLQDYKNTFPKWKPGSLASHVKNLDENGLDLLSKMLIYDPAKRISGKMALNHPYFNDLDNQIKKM

[15] = target: Cyclin-dependent kinase 1 (Homo sapiens) (UniProt P06493); details: at 1 µM
[16] = target: Cyclin-dependent kinase 2 (Homo sapiens) (UniProt P24941); details: at 0.1 µM
[17] = target: Cyclin-dependent kinase 2 (Homo sapiens) (UniProt P24941); details: at 1 µM
[18] = target: Cyclin-dependent kinase 2 (Homo sapiens) (UniProt P24941); details: at 0.1 µM; remark: listed apart in the source
[19] = target: Cyclin-dependent kinase 2 (Homo sapiens) (UniProt P24941); details: at 1 µM; remark: listed apart in the source
[20] = target: CDK3/Cyclin E (Homo sapiens) (UniProt P24864+Q00526); details: at 0.1 µM;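 further: reported percentages are mean inhibition values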
Chain of CDK3/Cyclin E (Homo sapiens) (P24864 whole entry, looked up): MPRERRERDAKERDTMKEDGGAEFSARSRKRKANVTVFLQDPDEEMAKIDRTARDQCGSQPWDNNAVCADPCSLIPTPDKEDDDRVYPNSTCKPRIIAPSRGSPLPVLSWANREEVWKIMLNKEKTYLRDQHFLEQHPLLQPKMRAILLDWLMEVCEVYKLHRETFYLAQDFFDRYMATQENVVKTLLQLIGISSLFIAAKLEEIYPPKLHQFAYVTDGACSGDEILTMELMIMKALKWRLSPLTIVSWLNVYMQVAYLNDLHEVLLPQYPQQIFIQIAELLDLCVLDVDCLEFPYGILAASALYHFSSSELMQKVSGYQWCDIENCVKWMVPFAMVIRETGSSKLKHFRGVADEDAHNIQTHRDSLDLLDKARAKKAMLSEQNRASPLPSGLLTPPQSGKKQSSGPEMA
Chain of CDK3/Cyclin E (Homo sapiens) (Q00526 whole entry, looked up): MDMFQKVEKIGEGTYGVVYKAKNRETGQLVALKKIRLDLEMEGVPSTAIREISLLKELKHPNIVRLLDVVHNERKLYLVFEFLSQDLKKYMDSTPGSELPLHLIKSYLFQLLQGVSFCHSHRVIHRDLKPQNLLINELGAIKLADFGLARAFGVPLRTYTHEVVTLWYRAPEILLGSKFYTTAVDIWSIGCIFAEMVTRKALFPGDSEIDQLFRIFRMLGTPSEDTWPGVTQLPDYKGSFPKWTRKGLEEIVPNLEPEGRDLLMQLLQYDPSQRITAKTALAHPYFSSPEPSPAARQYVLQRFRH

| Structure (SMILES) | inhibition [1] [%] | inhibition [2] [%] | inhibition [3] [%] | inhibition [4] [%] | inhibition [5] [%] | inhibition [6] [%] | inhibition [7] [%] | inhibition [8] [%] | inhibition [9] [%] | inhibition [10] [%] | inhibition [11] [%] | inhibition [12] [%] | inhibition [13] [%] | inhibition [14] [%] | inhibition [15] [%] | inhibition [16] [%] | inhibition [17] [%] | inhibition [18] [%] | inhibition [19] [%] | inhibition [20] [%] |
| --- | --- | --- | --- | --- | --- | --- | --- | --- | --- | --- | --- | --- | --- | --- | --- | --- | --- | --- | --- | --- |
| Cc1cccc(Nc2ncc(-c3ccccc3)o2)c1 | 7.09 | 2.67 | 4.49 | 0.72 | 1.53 | 3.35 | 9.63 | 2.09 | 4.93 | 1.92 | 3.38 | 2.18 | 2.99 | 3.39 | 5.05 | 4.32 | 8.62 | 1.61 | 9.01 | -0.22 |
| NS(=O)(=O)c1ccc(Nc2ncc(-c3ccccc3)o2)cc1 | 8.12 | 1.35 | 2.89 | 1.54 | 1.1 | 1.88 | 7.88 | 2.83 | 4.94 | 2.8 | 4.34 | 3.53 | 3.96 | 19.7 | 66.2 | 48.2 | 109 | 56.2 | 86.8 | 44.6 |
| N#Cc1c(NC(=O)c2ccc(F)cc2)sc2c1CCCC2 | 0.54 | 0.45 | 0.89 | 0.22 | 0.33 | -0.68 | 1.93 | 0.85 | 0.78 | 0.66 | 0.5 | 0.26 | -1.32 | -0.03 | -0.31 | 0.4 | -1.07 | 0.42 | 1.03 | 0.87 |
| COC(=O)Nc1nc2ccc(Oc3ccc(NC(=O)Nc4cccc(Cl)c4)cc3)cc2[nH]1 | -2.2 | 2.29 | 0.67 | -0.06 | -0.21 | 0.11 | 0.94 | 0.68 | 1.34 | 0.75 | 1.64 | 0.53 | 1.25 | -0.02 | 0 | -0.3 | -1.22 | 1.4 | 0.48 | 1.02 |
| O=C(O[C@H]1CN[C@H](C#Cc2cc3ncnc(Nc4ccc(Cc5ccccc5)cc4)c3s2)C1)N1CCOCC1 | 1.65 | 0.42 | 0.57 | 1.12 | -0.88 | 0.51 | 1.74 | 2.25 | 2.28 | 2.49 | 2.93 | 2.83 | 0.75 | 0.31 | 1.96 | 0.69 | 0.19 | 1.15 | 1.72 | -2.04 |
| CN1CCC(n2cnc(-c3ccc(F)cc3)c2-c2ccnc(N)n2)CC1 | 3.54 | 2.05 | 3.07 | 2.28 | 1.61 | 30.1 | 73.1 | 1.88 | 9.03 | 1.68 | 4.69 | 0.53 | 10.3 | 0.23 | 2 | 0.76 | 1.07 | 1.45 | 2.89 | 1.57 |
| Nc1nc(-c2ccc(F)cc2)c(-c2ccc3ncccc3n2)s1 | 6.6 | 4.27 | 6.63 | 2.36 | 2.23 | 3.47 | 15.2 | 4.29 | 10.5 | 3.47 | 8.8 | 4.7 | 16.9 | 3.94 | 8.07 | 3.61 | 0.25 | 6.09 | 10.7 | 3.73 |
| CCOc1ccc2c(-c3ccnc(Nc4cccc(C(F)(F)F)c4)n3)cnn2n1 | 13.1 | 2.69 | 3.46 | 0.15 | 0.22 | 0.42 | 0.35 | 2.16 | 3.1 | 2.06 | 3.07 | 1.18 | 1.86 | 0.34 | 6.63 | 1.78 | 8.89 | 3.35 | 14.1 | 2.12 |
| Fc1ccc(-c2nn3ncccc3c2-c2ccnc(Nc3ccc4c(c3)OCCO4)n2)cc1 | 4.55 | 4.06 | 2.68 | 1.3 | 1.02 | 39.5 | 72.5 | 14.8 | 58.5 | 11.1 | 61.6 | 23.9 | 76.1 | 0.14 | 0.65 | 1.25 | 3.7 | 2.71 | 2.76 | 3.59 |
| COc1ccc(-c2cc(-c3c[nH]nc3-c3ccccn3)ccn2)cc1 | 6.38 | 3.33 | 5.54 | 2.38 | 3.88 | 3.31 | 11.5 | 4.71 | 5.78 | 3.51 | 5.19 | 3.68 | 6.59 | 0.11 | 1.79 | 1.84 | 7.74 | 4.73 | 5.82 | 2.59 |
| O=S(=O)(CCNCc1ccc(-c2ccc3ncnc(Nc4ccc(OCc5cccc(F)c5)c(Cl)c4)c3c2)o1)c1ccccc1 | 5.89 | 4.61 | 5.43 | 2.59 | 3.64 | 4.43 | 6.02 | 4.93 | 6.77 | 4.49 | 5.75 | 4.59 | 5.14 | 0.29 | 1.65 | 2.32 | 2.63 | 3.6 | 5.45 | 0.01 |
| COc1cc(Nc2nccc(Nc3ccc4c(C)n[nH]c4c3)n2)cc(OC)c1OC | 26.3 | 1.79 | 12.6 | -0.93 | -0.95 | 0.44 | 0.47 | 2.35 | 1.23 | -0.28 | 9.2 | 0.39 | -0.68 | 0.71 | 3.05 | 0.73 | 3.22 | 2.32 | 6.07 | 1.75 |
| COc1cc(/C=N/Nc2ncnc3[nH]ncc23)ccc1O | 21.1 | 4.57 | 11.6 | 3.14 | 1.44 | 3.78 | 13.7 | 3.68 | 19 | 4.88 | 25.1 | 3.84 | 20 | 2.77 | 15.8 | 3.26 | 28.3 | 4.7 | 13.9 | 1.56 |
